Laboratory results taken from PubChem BioAssay (NCI).
The panel holds about 83,000 compounds, 20% with a hit somewhere; the sample as a whole holds those more often.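 Each cell line was grown in a 96-well plate and treated with one concentration of compound for 48 hours. Values below 10 were considered active.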 Active and inactive are the calls of the source.

Tests used:
Experiment in all cases: NCI-60 one-dose screen, 48 h (100 = growth as untreated, 0 = no growth, -100 = all killed)
Settings in all cases: 10 µM unless noted
[1] = test system: DU-145 prostate
[2] = test system: K-562 leukemia
[3] = test system: MALME-3M melanoma
[4] = test system: MDA-MB-231 breast
[5] = test system: RXF 393 renal
[6] = test system: SF-268 CNS
[7] = test system: SF-295 CNS
[8] = test system: SF-539 CNS
[9] = test system: UACC-257 melanoma
[10] = test system: M14 melanoma

Measured: growth

Cc1cc(=O)n(C(=S)Nc2ccc(Cl)cc2)c2cc(O)ccc12
inactive: [1] 109% | [2] 113% | [3] 91.5% | [4] 92.4% | [5] 99.7% | [6] 102% | [7] 99.8% | [8] 101% | [9] 110% | [10] 108%

O=C1C=CC2(O)OC/C(=C\c3ccccc3)C(O)=C2C1=O (stereo not given)
active: [2] 5.02% | [3] -37.8% | [4] -22.4% | [5] -64.7% | [8] -38.8%
inactive: [1] 24.2% | [6] 19.1% | [7] 74.8% | [9] 65.9% | [10] 27%

CCOc1ccc(/C=C/C(=O)c2cccc(OCCCOc3cccc(C(=O)/C=C/c4ccc(OCC)cc4)c3)c2)cc1
inactive: [1] 82.8% | [2] 69.9% | [3] 100% | [4] 83.3% | [5] 105% | [6] 85.3% | [7] 76.4% | [8] 110% | [9] 82.7% | [10] 69%

CCOC(=O)c1cnn(CC(C)O)c1NC(=O)NCc1cccc(F)c1 (stereo not given)
inactive: [1] 96.7% | [2] 81.1% | [3] 99.2% | [4] 106% | [5] 111% | [6] 101% | [7] 99.9% | [8] 98.2% | [9] 99.7% | [10] 83.2%

Cc1cc(N2CCN(CC(=O)Nc3ccc4c(ccn4Cc4ccccc4)c3)CC2)nc(N2CCOCC2)n1
inactive: [1] 95.4% | [2] 60.5% | [3] 85.7% | [4] 93.4% | [5] 63.9% | [6] 92.9% | [7] 84% | [8] 98.2% | [9] 80.2% | [10] 90.1%

CC(=O)c1sc(-c2ccc(F)cc2)cc1O
inactive: [1] 97.7% | [2] 88.5% | [3] 99% | [4] 127% | [5] 111% | [6] 97.2% | [7] 105% | [8] 114% | [9] 100% | [10] 95.1%

Oc1nc(NCc2ccccc2)sc1/C=C1\C=Nc2ncccc21
active: [5] -14.1%
inactive: [1] 56.5% | [2] 80.7% | [3] 129% | [4] 83.8% | [6] 52.3% | [7] 73.7% | [8] 23.3% | [9] 71.3% | [10] 80.1%

O=[N+]([O-])c1c(O)c(Cl)cc(Cl)c1Cl
inactive: [1] 113% | [2] 103% | [3] 96.5% | [4] 103% | [5] 104% | [6] 102% | [7] 97.9% | [8] 109% | [9] 108% | [10] 98.1%

COc1ccc2c(O)c(/C=C3\N=Nc4ncccc43)oc2c1C[C@@H]1CCNC[C@H]1F
active: [1] -19.7% | [2] -26.4% | [3] -31.2% | [4] -40% | [5] -68.1% | [6] -31.1% | [7] 0.571% | [8] -48.2% | [10] -70.3%
inactive: [9] 13.7%

Cc1ccc(OCCOCCOCCOc2ccc(C)n(O)c2=S)c(=S)n1O
inactive: [1] 50.5% | [2] 18.9% | [3] 47% | [4] 28.3% | [5] 66% | [6] 29% | [7] 29.1% | [8] 45.8% | [9] 68.4% | [10] 36%

COC(=O)/C=C1/SC(=NCc2ccccc2)N(CCc2c[nH]c3ccccc23)C1=O
inactive: [1] 72.5% | [2] 48.5% | [3] 108% | [4] 91% | [5] 81.9% | [6] 90.3% | [7] 89.9% | [8] 105% | [9] 81.6% | [10] 80.5%

CCCOC(=O)Nc1nc2ccc(SCC)cc2s1
inactive: [1] 94.6% | [2] 26.2% | [3] 77.9% | [4] 82.9% | [5] 95.8% | [6] 92.8% | [7] 80.8% | [8] 80.9% | [9] 96.4% | [10] 46.5%

Cc1ncc(C(=O)Nc2ccc(CN3CCN(C)CC3)c(C(F)(F)F)c2)cc1C#Cc1cnc(N)c2ccc(C#N)cc12
active: [1] 8.97% | [2] -35.3% | [3] -55.6% | [4] -76.5% | [5] -64% | [8] -0.429% | [9] -9.1% | [10] -41.5%
inactive: [6] 16.7% | [7] 54.1%

COc1ccc(N/N=C/c2cn(-c3ccc(C(=O)O)cc3)nc2-c2cc3ccccc3oc2=O)cc1
inactive: [1] 84.2% | [2] 11.3% | [3] 109% | [4] 77.9% | [5] 111% | [6] 68.5% | [7] 22.5% | [8] 50% | [9] 88.9% | [10] 42.3%

C=C1C(=O)O[C@H]2[C@H]1CC/C(COC(=O)/C=C\C(=O)NCc1ccc(Cn3c(=O)sn(CCCCl)c3=O)cc1)=C\CC[C@@]1(C)O[C@@H]21
inactive: [1] 45.9% | [2] 26.7% | [3] 49.6% | [4] 71.9% | [5] 86.9% | [6] 93.5% | [7] 99.4% | [8] 79.9% | [9] 68.9% | [10] 40.4%

N=C(N)c1ccc(-c2ccc(-c3cc(Cl)cc(Cl)c3)s2)s1
active: [1] -72.2% | [2] -52.5% | [3] -13.1% | [4] -55.1% | [5] -84.2% | [6] -43.8% | [7] -69.8% | [8] -60.6% | [9] -46.3% | [10] 1.55%

Cc1ccc(S(=O)(=O)c2nc(-c3ccccc3)oc2SCC(N)=O)cc1
inactive: [1] 101% | [2] 88.2% | [3] 98.9% | [4] 104% | [5] 99% | [6] 90% | [7] 98.9% | [8] 97.2% | [9] 113% | [10] 97.1%

Cc1ccc2c(c1)=C/C(=C\c1cc(-c3ccccc3)[nH]c1O)C(=O)N=2
active: [8] 8.94%
inactive: [1] 61.6% | [2] 13.7% | [3] 54.5% | [4] 50.6% | [5] 34.5% | [6] 47.4% | [7] 32.8% | [9] 64.7% | [10] 17.8%

CC1=C(Cl)C(=O)c2cc(C)ccc2C1=O
inactive: [1] 115% | [2] 102% | [3] 114% | [4] 103% | [5] 84.9% | [6] 88% | [7] 108% | [8] 116% | [9] 106% | [10] 112%

C(=C(\C1=NCCN1)n1ccc2ccccc21)/c1ccccc1
inactive: [1] 103% | [2] 96.7% | [3] 93.4% | [4] 96.8% | [5] 89.9% | [6] 91.8% | [7] 99.3% | [8] 99.5% | [9] 93.3% | [10] 91.4%

O=C1c2cccnc2C(=O)c2c1c(C(=O)OCCc1ccccn1)c1ccccn21
active: [1] -87.9% | [2] -2.55% | [3] -57.5% | [4] 5.98% | [5] -46.6% | [6] -1.63% | [7] -50.9% | [8] -57.2% | [9] -53.2% | [10] -70.5%

O=C(NNc1nc2cc(F)ccc2n2c(CN3CCOCC3)ccc12)c1ccccc1
inactive: [1] 23.6% | [4] 17.3% | [6] 14.8%
active: [2] 5.32% | [3] 8.12% | [5] -0.227% | [7] 0.468% | [8] 4.33% | [9] -6.53% | [10] -15.6%

CNC(=O)NCC1OC(n2cnc3c(NC(=O)Nc4ccccc4)ncnc32)C2OC(=O)CC12 (stereo not given)
inactive: [1] 110% | [2] 81.1% | [3] 100% | [4] 98.9% | [6] 99.7% | [7] 103% | [8] 104% | [9] 125% | [10] 105%
active: [5] -22.7%

O=S(Nc1ccccc1)c1ccc(Cl)cc1 (stereo not given)
inactive: [1] 116% | [2] 94.6% | [3] 108% | [4] 103% | [5] 99.2% | [6] 100% | [7] 107% | [8] 102% | [9] 86.2% | [10] 99.2%

COCCn1cc(-c2csc(-c3c[nH]c4ccc(F)cc34)n2)c2cccnc21
inactive: [1] 64.6% | [3] 45% | [4] 27.5% | [5] 65% | [6] 46.5% | [7] 16.1% | [8] 46.8% | [9] 36.5% | [10] 13.2%
active: [2] 8.38%

COc1cc2c(cc1-c1c(C)noc1C)ncc1nc(CN3CCOCC3)n([C@H](C)COC(F)F)c12
inactive: [1] 62.2% | [2] 28% | [3] 37.8% | [4] 29.5% | [5] 35.1% | [6] 55.2% | [7] 40.3% | [8] 35.1% | [9] 26.3% | [10] 40.1%

O=C(NN1C(=O)CSC1c1cccc([N+](=O)[O-])c1)c1ccc(NC(=O)c2ccccn2)cc1 (stereo not given)
inactive: [1] 94.1% | [2] 100% | [3] 94.4% | [4] 113% | [5] 115% | [6] 96.1% | [7] 97.2% | [8] 99.8% | [9] 99% | [10] 102%
